Reference: PubChem BioAssay
Calls of active or inactive are those of the source.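 The calls were made as follows, unless noted: active = inhibition of the reporter signal at or above 50%; inactive = inhibition below 50%.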

Tests used:
[1] = inhibitors of TNFa-induced NFkB p65 translocation, primary screen, imaging, HUVEC, MLSMR starter and 10KST1 sets (AID 438;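 active = inhibition above 20% together with a positive visual image hit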;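 also: compound added about 3h40 before a 20 min TNFalpha stimulation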;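 as to inhibition: signal is the nuclear over cytoplasmic p65 intensity ratio per well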); details: HUVEC TNFa-induced p65 nuclear translocation; cell count: measured here: nuclei count (cytotoxicity indicator), at 2.08 µM; inhibition: at 2 µM, stronger effect = higher value, 0% TNFa-plus-vehicle, 100% no-TNFa wells
[2] = inhibitors of mutant huntingtin aggregation, primary screen, imaging, exon1htt(103Q)mCFP cells, high-content imaging (AID 483;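 active = visual image review flags a hit and inhibition of aggregation exceeds 20%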;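 also: compound exposure lasted 3 days before fixation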;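 as to nuclei count: percent of the per-plate median nuclei count of sample wells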); details: exon1htt(103Q)mCFP cell line, aggregate imaging, at 2 µM; inhibition of aggregation: stronger effect = higher value; nuclei count: measured here: cell count, toxicity
[3] = inhibitors of E-selectin induction by TNFa, primary screen, imaging, HUVEC, immunofluorescence, MLSMR starter and 10KST1 sets (AID 487;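 active = visually confirmed hit in the image check and inhibition above 20%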;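 as to inhibition: signal is fraction of cell area covered by stained E-selectin grains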;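 as to nuclei count: 100% = median nuclei count of all wells on the same plate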); details: HUVEC TNFalpha-induced E-selectin immunofluorescence imaging, at 2 µM; inhibition: stronger effect = higher value; nuclei count: measured here: cell number, toxicity
[4] = target: Voltage-gated potassium channel subunit beta-2 (Rattus norvegicus) (UniProt P62483); assay: KvBeta enzyme negative modulators, primary screen, biochemical, NADPH fluorescence (AID 622;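 active = fluorescence slope higher than the sample average by over 3 SD, cut at about -0.22 in these data, passing the limit was not always enough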;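 also: slope of raw intensity against log time taken from 70 to 1610 s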); details: recombinant KvBeta, 4-cyanobenzaldehyde reduction, at 10 µM, stronger effect = higher value
[5] = target: Voltage-gated potassium channel subunit beta-2 (Rattus norvegicus) (UniProt P62483); assay: KvBeta positive modulators, primary screen, biochemical, NADPH fluorescence (AID 623;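 active = NADPH fluorescence slope more negative than the mean of all samples by about 3 SD, 99.7% confidence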;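 also: fluorescence intensity change per second fitted from 20 to 320 s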); details: Recombinant KvBeta, NADPH fluorescence decrease slope, 10 min; at 10 µM; stronger effect = lower value
[6] = target: Alpha-2C adrenergic receptor (Homo sapiens) (UniProt P18825); assay: modulators of alpha2C/GIRK thallium flux, primary screen, cell-based, HEK293 alpha2C/GIRK1/2 (AID 624;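 active = fluorescence slope after compound addition differing from the mean of all screened samples at 99.7% confidence, in either direction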;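 also: slope of fluorescence ratio to pre-addition baseline per second over 15 to 24 s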); details: thallium flux BTC fluorescence, at 10 µM, actives lie on both sides
[7] = inhibitors of Sendai virus-induced IRF3 signaling, primary screen, TLR/RLR signaling modifier project, cell-based, Sendai virus stimulus, luciferase, 10K MLSCN set (AID 602276;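 active = inhibition at or above 50% at 10 µM; inactive = inhibition below 50%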;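 also: firefly luciferase from ISG56 promoter only with Renilla not read in this screen; 0% = Sendai virus plus DMSO and 100% = medium plus DMSO without virus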); details: HEK293 RL24 IRF3 luciferase reporter, at 10 µM, stronger effect = higher value
[8] = inhibitors of poly I:C-induced TLR3 signaling, primary screen, cell-based, poly I:C stimulus, luciferase, 10K MLSCN set (AID 602277); details: HEK293-TLR3 RL24 IRF3 luciferase reporter, at 10 µM, stronger effect = higher value

Chain of Voltage-gated potassium channel subunit beta-2 (Rattus norvegicus) (P62483 whole entry, looked up): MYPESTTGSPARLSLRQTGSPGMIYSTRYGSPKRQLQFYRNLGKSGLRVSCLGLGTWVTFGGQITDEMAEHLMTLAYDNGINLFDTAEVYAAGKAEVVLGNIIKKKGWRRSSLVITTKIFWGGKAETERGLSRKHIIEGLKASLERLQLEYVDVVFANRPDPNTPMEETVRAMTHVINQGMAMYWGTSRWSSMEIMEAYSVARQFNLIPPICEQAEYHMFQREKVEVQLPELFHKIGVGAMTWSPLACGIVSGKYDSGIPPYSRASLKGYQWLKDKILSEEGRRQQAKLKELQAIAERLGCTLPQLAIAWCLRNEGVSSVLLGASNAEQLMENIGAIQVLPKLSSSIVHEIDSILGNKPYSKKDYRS
Chain of Alpha-2C adrenergic receptor (Homo sapiens) (P18825 whole entry, looked up): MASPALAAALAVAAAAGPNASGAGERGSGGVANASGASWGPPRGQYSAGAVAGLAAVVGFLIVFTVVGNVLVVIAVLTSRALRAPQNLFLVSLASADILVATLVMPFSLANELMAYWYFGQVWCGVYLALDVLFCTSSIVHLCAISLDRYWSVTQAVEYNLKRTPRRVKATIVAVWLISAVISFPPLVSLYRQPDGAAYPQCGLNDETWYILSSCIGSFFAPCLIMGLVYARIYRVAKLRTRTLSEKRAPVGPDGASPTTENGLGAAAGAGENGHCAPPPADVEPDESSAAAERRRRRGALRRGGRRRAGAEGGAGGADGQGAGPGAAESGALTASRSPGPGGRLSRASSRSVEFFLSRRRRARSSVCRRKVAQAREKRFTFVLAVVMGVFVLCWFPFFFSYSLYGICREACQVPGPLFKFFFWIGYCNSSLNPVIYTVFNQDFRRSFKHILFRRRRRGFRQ

| Structure (SMILES) | cell count [1] | inhibition [1] | inhibition of aggregation [2] | nuclei count [2] [%] | inhibition [3] | nuclei count [3] [%] | fluorescence slope [4] | NADPH fluorescence slope [5] | slope [6] | inhibition [7] | inhibition [8] |
| --- | --- | --- | --- | --- | --- | --- | --- | --- | --- | --- | --- |
| Cc1ccc2cccc(SCC(=O)N3CCOCC3)c2n1 | 286 | -6.7% (inactive) | 28% (inactive) | 72.7 | -45.8% (inactive) | 105 | -0.327 (inactive) | 7.7e-06 (inactive) | 0.00384 (inactive) | 6.65% (inactive) | 31.6% (inactive) |
| O=C(CN1CCCN(S(=O)(=O)c2ccc(Br)cc2)CC1)Nc1ccc2c(c1)OCO2 | 587 | -4.1% (inactive) | -15.4% (inactive) | 107 | -24.8% (inactive) | 84.9 | -0.491 (inactive) | -3.2e-05 (inactive) | 0.00566 (inactive) | 10.3% (inactive) | 38.2% (inactive) |
| CCN(c1c(C)n(C)n(-c2ccccc2)c1=O)S(C)(=O)=O | 614 | 11.6% (inactive) | 3.3% (inactive) | 104 | -98.2% (inactive) | 145 | -0.58 (inactive) | -3.6e-05 (inactive) | 0.00621 (inactive) | 23.1% (inactive) | 24.6% (inactive) |
| COc1cccc(-c2nc(CS(=O)(=O)CC(=O)N3CCN(c4ccccn4)CC3)c(C)o2)c1 | 752 | -4.4% (inactive) | 2.6% (inactive) | 115 | -72.1% (inactive) | 114 | -0.506 (inactive) | -1.1e-05 (inactive) | 0.00682 (inactive) | 6.91% (inactive) | -1.07% (inactive) |
| C(=N/n1c2ccccc2c2ccccc21)/c1ccco1 | 360 | -2% (inactive) | -20.7% (inactive) | 102 | 2.6% (inactive) | 109 | -0.417 (inactive) | -0.000138 (inactive) | 0.00632 (inactive) | 12% (inactive) | 29.6% (inactive) |
| COc1cccc(NC(=O)c2nc3nc(C)cc(C(F)F)n3n2)c1 | 641 | -2.9% (inactive) | 1.9% (inactive) | 68.8 | -34.9% (inactive) | 96.6 | -0.567 (inactive) | -5.2e-05 (inactive) | 0.00736 (inactive) | 3.8% (inactive) | 4.85% (inactive) |
| CCOC(=O)Cc1csc(/C(=N/O)C(N)=O)n1 | 638 | 2.7% (inactive) | 0.1% (inactive) | 126 | -62.8% (inactive) | 108 | -0.48 (inactive) | -9.9e-05 (inactive) | 0.00629 (inactive) | 13.2% (inactive) | 15.9% (inactive) |
| Cc1ccc(Cn2c(=N)c(C(=O)NCc3ccco3)cc3c(=O)n4ccccc4nc32)cc1 | 491 | 1.5% (inactive) | -19.4% (inactive) | 95.7 | -83% (inactive) | 106 | -0.279 (inactive) | -5.9e-05 (inactive) | 0.00216 (inactive) | -2.87% (inactive) | 10.3% (inactive) |
| COc1ccc(C(c2nnnn2C2CCCC2)N2CCN(C3CCCC3)CC2)cc1OC (stereo not drawn) | 263 | 17.5% (inactive) | 8.8% (inactive) | 104 | 2% (inactive) | 88.5 | -0.512 (inactive) | -0.000149 (inactive) | 0.00468 (inactive) | 12.8% (inactive) | 18.8% (inactive) |
| COc1ccc(NC(=O)CCc2ccccc2)cc1NC(=O)c1ccco1 | 526 | 2.3% (inactive) | 8.7% (inactive) | 88.9 | -61.5% (inactive) | 95.1 | -0.504 (inactive) | -5e-05 (inactive) | 0.0047 (inactive) | 16.7% (inactive) | 37.2% (inactive) |
| CCOC(=O)C(C(C)=O)c1nc(C)nc2c1nnn2Cc1ccccc1Cl (stereo not drawn) | 479 | 8.5% (inactive) | -6% (inactive) | 96.1 | -10.3% (inactive) | 106 | -0.356 (inactive) | -5.3e-05 (inactive) | 0.00379 (inactive) | -11.2% (inactive) | -19.4% (inactive) |
| NC(=O)CSc1cn(CCNC(=O)c2cccs2)c2ccccc12 | 604 | -1.4% (inactive) | 7% (inactive) | 84.8 | 19% (inactive) | 98.2 | -0.436 (inactive) | -4.5e-05 (inactive) | 0.00564 (inactive) | -2.46% (inactive) | 23.4% (inactive) |
| CCOC(=O)CSC1=C(C#N)C(c2ccc(C)o2)CC(=O)N1 (stereo not drawn) | 557 | 14.4% (inactive) | 29.1% (inactive) | 3.4 | -60% (inactive) | 95 | -0.511 (inactive) | -2e-05 (inactive) | 0.00803 (inactive) | 10.4% (inactive) | 87.6% (active) |
| COc1cccc(-c2nc(CS(=O)(=O)CC(=O)Nc3cc(C)ccc3C)c(C)o2)c1 | 718 | -4.6% (inactive) | -2.5% (inactive) | 59.5 | -21.2% (inactive) | 104 | -0.517 (inactive) | -4.8e-05 (inactive) | 0.00688 (inactive) | 5.73% (inactive) | 27.7% (inactive) |
| O=C(O)c1ccc(-c2ccc(O)c(F)c2)cc1 | 677 | 1.3% (inactive) | 11% (inactive) | 89.9 | -11.2% (inactive) | 104 | -0.59 (inactive) | -4.3e-05 (inactive) | 0.0076 (inactive) | -3.64% (inactive) | 17.3% (inactive) |
| Cc1cccc(N2C(=O)CC(Sc3nc(C)c4c(n3)CCCC4)C2=O)c1 (stereo not drawn) | 603 | 3.4% (inactive) | -4.5% (inactive) | 105 | 2% (inactive) | 104 | -0.592 (inactive) | -2.5e-05 (inactive) | 0.00308 (inactive) | -11.6% (inactive) | -8.43% (inactive) |
| O=C(CSc1ncnc2c1oc1ccccc12)NCc1ccco1 | 398 | 1.5% (inactive) | -6.6% (inactive) | 99.3 | -38.6% (inactive) | 105 | -0.61 (inactive) | -2.9e-05 (inactive) | 0.00442 (inactive) | 15.1% (inactive) | 25% (inactive) |
| CCCN1C=CC(=C2C(=O)c3ccccc3C2=O)C=C1 | 418 | 2% (inactive) | 16.6% (inactive) | 44.6 | -7.6% (inactive) | 111 | -0.377 (inactive) | -6.2e-05 (inactive) | 0.00522 (inactive) | 29.8% (inactive) | 89.4% (active) |
| CC(=O)NS(=O)(=O)c1ccc(NC(=O)c2ccccc2F)cc1 | 515 | -3.9% (inactive) | 23.5% (inactive) | 90.4 | 31.9% (inactive) | 90.8 | -0.383 (inactive) | -3.8e-05 (inactive) | 0.00586 (inactive) | 6.18% (inactive) | 8.62% (inactive) |
| COc1cccc(C2C(C(N)=O)=C(C)Nc3nc(-c4ccccc4Cl)nn32)c1 (stereo not drawn) | 804 | -4% (inactive) | -14.6% (inactive) | 93.9 | -48.3% (inactive) | 110 | -0.416 (inactive) | -9.2e-05 (inactive) | 0.00547 (inactive) | 12.6% (inactive) | 40.8% (inactive) |
| OC(CN1CCN(c2ccccn2)CC1)Cn1c2ccccc2c2ccccc21 (stereo not drawn) | 386 | 5.1% (inactive) | 7.2% (inactive) | 104 | -14.4% (inactive) | 107 | -0.472 (inactive) | 5.1e-05 (inactive) | 0.00493 (inactive) | 1.54% (inactive) | 21.8% (inactive) |
| CC(C)CCN1CC(C(=O)NCc2ccccc2)CC1=O (stereo not drawn) | 538 | 2.2% (inactive) | 2.7% (inactive) | 121 | -57.7% (inactive) | 108 | -0.288 (inactive) | -1.6e-05 (inactive) | 0.00611 (inactive) | 30.7% (inactive) | 14.3% (inactive) |
| COCCn1nnnc1C(C(C)C)N1CCN(C(=O)c2ccco2)CC1 (stereo not drawn) | 314 | 1.6% (inactive) | 10% (inactive) | 85.2 | -23.9% (inactive) | 121 | -0.511 (inactive) | 4.3e-05 (inactive) | 0.00753 (inactive) | -9.3% (inactive) | -17.2% (inactive) |
| Cc1ccc(C(C(=O)NC(C)(C)C)N(C(=O)c2csnn2)c2cccc(F)c2)o1 (stereo not drawn) | 357 | 4.3% (inactive) | 7.8% (inactive) | 93.7 | -33.5% (inactive) | 81.8 | -0.492 (inactive) | 8.2e-06 (inactive) | 0.00622 (inactive) | 8.19% (inactive) | 20.7% (inactive) |
| S=c1[nH]nc(-c2ccco2)n1-c1cccc2ccccc12 | 390 | 1.5% (inactive) | -1.8% (inactive) | 111 | -181% (inactive) | 104 | -0.526 (inactive) | 3.2e-05 (inactive) | 0.00555 (inactive) | -23.7% (inactive) | -8.5% (inactive) |
| COc1cc(C2c3c(oc4ccccc4c3=O)C(=O)N2c2ccc(C)cn2)ccc1O (stereo not drawn) | 464 | 2.1% (inactive) | 8.8% (inactive) | 107 | -49% (inactive) | 122 | -0.598 (inactive) | -4.5e-05 (inactive) | 0.00645 (inactive) | -5.41% (inactive) | 7.4% (inactive) |
| COc1nnc(-c2ccc(C)c(S(=O)(=O)NCCO)c2)c2ccccc12 | 325 | -2.7% (inactive) | 11.7% (inactive) | 75.4 | -17.6% (inactive) | 95.3 | -0.424 (inactive) | 1e-05 (inactive) | 0.0039 (inactive) | 1.8% (inactive) | 28.9% (inactive) |
| CCOC(=O)N1CCC(NC(=O)CSCc2nc(-c3cccc(OC)c3)oc2C)CC1 | 292 | 4.4% (inactive) | -9% (inactive) | 94.6 | -30.2% (inactive) | 124 | -0.498 (inactive) | -5.4e-05 (inactive) | 0.00445 (inactive) | 9% (inactive) | -6.15% (inactive) |
